# Experimental data reported in PubChem BioAssay (NCATS).
# A number with no mark means an inactive call. Records with an inconclusive call do not appear. Entries that show only a call come without a potency. The source made the active and inactive calls. The call rests on the fitted dose curve; in most records, active means well fitted curve in the direction sought with a large enough effect; inconclusive means small, poorly fitted or top-dose-only effect, or another doubt; inactive means no such curve, though single readings can be large; an effect the other way counts as inactive or inconclusive.
# What was measured:
# [1] = P-glycoprotein substrates identified in KB-8-5-11 adenocarcinoma cell line, qHTS therapeutic library screen (AID 1346987); further: nearly all actives have a fitted effect of over 65% in size; further: potency means the concentration at half of the fitted maximal effect
# Summary of the method: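 Compounds are pinned in dose-response onto KB-8-5-11 cells (500 cells/well, colchicine-free medium) and left 72 h at 37 degree C. CellTiter-Glo luminescence then yields AC50 values.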
# [2] = test system: Zika virus NS2B-NS3 protease (linked construct); test: Primary screen NINDS Rhodamine qHTS for Zika virus inhibitors (AID 1347160); further: nearly all actives have a fitted effect of over 55% in size
# Summary of the method: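 Rhodamine110-peptide cleavage (1.5 µM substrate) by 25 nM linked NS2B-NS3 enzyme at pH 8.0 (Tris, Tween 20), after 15 min RT preincubation with compounds; 15-min fluorescence change normalized to controls and Hill-fitted.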
# [3] = molecular target: Calcium and integrin-binding protein 1 (Homo sapiens) (UniProt Q99828); test: Primary qHTS for Identification of Calcium Integrin Binding Protein 1 (CIB1) Competitor (AID 1508620);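 further: GST tagged CIB1 binding a fluorescein labelled alphaIIb integrin peptide tracer; top concentration of the series differs between compounds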
# Summary of the method: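 CIB1-GST (1 uM final) and compound incubated 15 min at room temperature before adding FITC-alphaIIb peptide tracer (100 nM final). Competition for binding read by fluorescence polarization (ex 480, em 540) after another 15 min at room temperature.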
# [4] = Primary qHTS for inhibitors of nuclear receptor binding SET domain protein 2 (NSD2) in an isogenic RCH-ACV NSD2 p.E1099K mutant (9B) (AID 1645876); further: nearly all actives have a fitted effect of over 70% in size; further: potency means the concentration at half of the fitted maximal effect
# [5] = molecular target: Luciferin 4-monooxygenase (Photinus pyralis) (UniProt P08659); test: Primary firefly luciferase (FLuc) qHTS assay for identification of artifact compounds. (AID 1845220); settings: outcome: dose series up to 54.1 µM unless noted; further: nearly all actives have a fitted effect of over 60% in size
# Summary of the method: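 FLuc 10 nM; luciferin 10 uM; ATP 10 uM; Tris-acetate pH 7.6, Mg-acetate 10 mM; 15 min RT preincubation; 5 min reaction; luminescence.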
# [6] = test system: Nanoluciferase (engineered Oplophorus gracilirostris luciferase); test: Primary Nanoluciferase (NLuc) qHTS assay for identification of artifact compounds. (AID 1845222);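 further: NLuc secreted into diluted conditioned medium of S16 cells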
# Summary of the method: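 NLuc from S16 cell medium (1:55) plus test compounds, 15 min, room temperature. Luminescence after Nano-Glo (1:100) addition, 5 min.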
# [7] = Primary redox qHTS assay for identification of artifact compounds. (AID 1845223)
# Summary of the method: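 Redox-cycling detection via DTT (250 uM final) oxidation coupled to Amplex Red (25 uM)/HRP (250 mU/mL) in HBSS. 15 min preincubation plus 30 min after DTT, room temperature. Ex/Em 525/598 nm; 4-parameter Hill fit against DMSO and 10 uM DA3003.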
# [8] = test system: CRL-7250; test: Cytotoxic Profiling of Annotated Libraries Using Quantitative High-Throughput Screening (AID 1296008); settings: Five cell lines viability, CellTiter-Glo ATP luminescence, 48-72 h; max response: stronger effect = lower value; further: nearly all actives have a fitted effect of over 60% in size; further: potency means the concentration at half of the fitted maximal effect
# Summary of the method: (§1)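 Cytotoxicity was measured as CellTiter-Glo ATP luminescence, read after 10 min at room temperature. Compound treatment of the cells lasted 48 or 72 hr at 37 degrees Celsius in a qHTS format.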
# [9] = test system: HEK293; test: as above; settings: Five cell lines viability, CellTiter-Glo ATP luminescence, 48-72 h; max response: stronger effect = lower value
# Summary of the method: as §1
# [10] = test system: HaCat; test: as above; settings: Five cell lines viability, CellTiter-Glo ATP luminescence, 48-72 h; max response: stronger effect = lower value
# Summary of the method: as §1
# [11] = test system: C33A; test: Primary qHTS to identify gynecologic anti-cancer compounds using libraries of approved drugs and bioactive compounds (AID 1345084); settings: Gynecologic cancer cell panel viability, ATPlite luminescence, 48 h; series mostly up to 57.5 µM; further: nearly all actives have a fitted effect of over 55% in size; further: potency means the concentration at half of the fitted maximal effect
# Summary of the method: (§2)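 Measured: luminescence after ATPlite addition (15 min, RT). Exposure: 48 h, 37 C, 5% CO2.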
# [12] = test system: CASKI; test: as above; settings: Gynecologic cancer cell panel viability, ATPlite luminescence, 48 h; series mostly up to 57.5 µM
# Summary of the method: as §2
# [13] = test system: Hek293T; test: as above; settings: Gynecologic cancer cell panel viability, ATPlite luminescence, 48 h, control line for the selectivity index; series mostly up to 57.5 µM
# Summary of the method: as §2
# [14] = test system: OV90; test: as above; settings: Gynecologic cancer cell panel viability, ATPlite luminescence, 48 h; series mostly up to 57.5 µM
# Summary of the method: as §2
# [15] = test system: PA-1; test: as above; settings: Gynecologic cancer cell panel viability, ATPlite luminescence, 48 h; series mostly up to 57.5 µM
# Summary of the method: as §2
# [16] = test system: Tov112D; test: as above; settings: Gynecologic cancer cell panel viability, ATPlite luminescence, 48 h; series mostly up to 57.5 µM
# Summary of the method: as §2
# [17] = molecular target: Phospholipid hydroperoxide glutathione peroxidase GPX4 (Homo sapiens) (UniProt P36969); test: Primary qHTS Assay for Inhibitors of Recombinant Selenoprotein Glutathione Peroxidase 4 (GPX4) (AID 1845192); further: nearly all actives have a fitted effect of over 65% in size
# Summary of the method: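 NADPH consumption followed by fluorescence at 340/450 nm, t=0 and after 15 min at room temperature. Reaction started with cumene hydroperoxide (0.5 mM final) after 30 min compound–GPX4 preincubation; final 200 nM GPX4, 100 nM GR, 1 mM GSH, 0.5 mM NADPH.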
# [18] = test system: NIH3T3; test: Cytotoxic Profiling of Annotated Libraries Using Quantitative High-Throughput Screening (AID 1296008); settings: Five cell lines viability, CellTiter-Glo ATP luminescence, 48-72 h; max response: stronger effect = lower value; further: nearly all actives have a fitted effect of over 60% in size; further: potency means the concentration at half of the fitted maximal effect
# Summary of the method: as §1
# [19] = test system: Es-2; test: Primary qHTS to identify gynecologic anti-cancer compounds using libraries of approved drugs and bioactive compounds (AID 1345084); settings: Gynecologic cancer cell panel viability, ATPlite luminescence, 48 h; series mostly up to 57.5 µM; further: nearly all actives have a fitted effect of over 55% in size; further: potency means the concentration at half of the fitted maximal effect
# Summary of the method: as §2
# [20] = test system: Tov-21-G; test: as above; settings: Gynecologic cancer cell panel viability, ATPlite luminescence, 48 h; series mostly up to 57.5 µM
# Summary of the method: as §2
# Phospholipid hydroperoxide glutathione peroxidase GPX4 (Homo sapiens), sequence (P36969 whole entry, looked up): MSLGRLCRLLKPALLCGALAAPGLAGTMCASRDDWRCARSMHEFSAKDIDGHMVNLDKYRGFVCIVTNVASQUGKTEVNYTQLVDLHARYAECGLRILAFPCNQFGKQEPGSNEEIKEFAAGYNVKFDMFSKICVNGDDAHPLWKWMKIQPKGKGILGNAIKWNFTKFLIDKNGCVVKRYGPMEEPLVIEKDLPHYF
# Calcium and integrin-binding protein 1 (Homo sapiens), sequence (Q99828 whole entry, looked up): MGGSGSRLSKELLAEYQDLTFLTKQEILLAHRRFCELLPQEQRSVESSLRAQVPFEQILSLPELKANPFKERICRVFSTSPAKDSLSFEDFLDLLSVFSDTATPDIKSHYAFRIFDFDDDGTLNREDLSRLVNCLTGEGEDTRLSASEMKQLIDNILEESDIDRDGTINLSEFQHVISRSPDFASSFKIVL
smiles,measurement,setting,value
C=C1[C@@H](C)[C@H]2[C@H](Cc3ccccc3)NC(=O)[C@]23[C@H](OC(C)=O)/C=C/[C@](C)(O)C(=O)[C@@H](C)C/C=C/[C@H]3[C@@H]1O,Potency,[1],9200 nM (active)
same,Potency,[2],inactive
same,Potency,[3],inactive
same,Potency,[4],728 nM (active)
same,outcome,[5],inactive
same,Potency,[6],inactive
same,Potency,[7],inactive
same,Potency,[8],259 nM (active)
same,Potency,[9],731 nM (active)
same,Potency,[10],23100 nM (active)
same,Potency,[11],inactive
same,Potency,[12],inactive
same,Potency,[13],inactive
same,Potency,[14],1260 nM (active)
same,Potency,[15],1780 nM (active)
same,Potency,[16],inactive
C=CCN1CC[C@]23c4c5ccc(O)c4O[C@H]2[C@@H](O)CC[C@@]3(O)[C@H]1C5,Potency,[1],inactive
same,Potency,[3],inactive
same,Potency,[4],inactive
same,Potency,[17],inactive
same,outcome,[5],inactive
same,Potency,[6],inactive
same,Potency,[7],inactive
same,max response,[8],-15.6%
same,max response,[9],-13.2%
same,max response,[10],3.65%
same,max response,[18],-28.6%
same,Potency,[11],inactive
same,Potency,[12],inactive
same,Potency,[19],inactive
same,Potency,[13],inactive
same,Potency,[14],inactive
same,Potency,[15],inactive
same,Potency,[20],inactive
same,Potency,[16],inactive
CCC1NC(=O)C2C(Cl)C(Cl)CN2C(=O)C(CC)NC(=O)CC(c2ccccc2)NC(=O)C(CO)NC1=O (stereo unspecified),Potency,[1],inactive
same,Potency,[3],inactive
same,Potency,[17],inactive
same,outcome,[5],inactive
same,Potency,[6],inactive
same,Potency,[7],inactive
same,max response,[8],2.35%
same,max response,[9],-1.56%
same,outcome,[10],inactive
same,outcome,[18],inactive
same,Potency,[11],inactive
same,Potency,[12],inactive
same,Potency,[19],inactive
same,Potency,[13],inactive
same,Potency,[14],inactive
same,Potency,[15],inactive
same,Potency,[16],inactive
CN(C)[C@@H]1C(=O)C(C(N)=O)=C(O)[C@@]2(O)C(=O)C3=C(O)c4c(O)ccc(Cl)c4[C@@](C)(O)C3C[C@@H]12 (stereo partly specified),Potency,[1],inactive
same,Potency,[2],inactive
same,Potency,[4],inactive
same,Potency,[17],inactive
same,outcome,[5],inactive
same,Potency,[6],inactive
same,max response,[8],-6.15%
same,max response,[9],0.697%
same,outcome,[18],inactive
same,Potency,[11],inactive
same,Potency,[12],inactive
same,Potency,[19],inactive
same,Potency,[13],inactive
same,Potency,[14],inactive
same,Potency,[15],inactive
same,Potency,[20],inactive
same,Potency,[16],inactive
CCC1C2CC3C4N(C)c5ccccc5C45CC(C2C5O)N3C1O (stereo unspecified),Potency,[1],inactive
same,Potency,[2],inactive
same,Potency,[4],inactive
same,Potency,[17],inactive
same,outcome,[5],inactive
same,Potency,[6],inactive
same,Potency,[7],inactive
same,max response,[8],-9.12%
same,outcome,[9],inactive
same,max response,[18],2.24%
same,Potency,[11],inactive
same,Potency,[12],inactive
same,Potency,[19],inactive
same,Potency,[13],inactive
same,Potency,[14],inactive
same,Potency,[15],inactive
same,Potency,[20],inactive
same,Potency,[16],inactive
COC1C(O)C(C)OC(OC2C(CO)O[C@@H](O[C@@H]3CC4CCC5C(CC[C@]6(C)[C@@H](C7=CC(=O)OC7)CC[C@]56O)[C@@]4(C)[C@H](OC(C)=O)C3)C(O)C2O)C1O (stereo partly specified),Potency,[1],2730 nM (active)
same,Potency,[2],inactive
same,Potency,[3],inactive
same,Potency,[4],2160 nM (active)
same,Potency,[17],inactive
same,outcome,[5],inactive [at 25.7 µM]
same,Potency,[6],inactive
same,Potency,[8],2170 nM (active)
same,Potency,[9],2430 nM (active)
same,Potency,[10],4320 nM (active)
same,outcome,[18],inactive
same,Potency,[11],3550 nM (active)
same,Potency,[19],6310 nM (active)
same,Potency,[13],3550 nM (active)
same,Potency,[14],inactive
same,Potency,[20],3550 nM (active)
same,Potency,[16],2820 nM (active)
C=C1[C@@]23C(=O)O[C@H](C)[C@]24O[C@@]2(C(=C)[C@]5(C=CC(=O)OC5(C)C)CC[C@]32C)[C@H](O)[C@@]1(C)OC4=O,Potency,[1],inactive
same,Potency,[3],inactive
same,Potency,[4],inactive
same,Potency,[17],inactive
same,outcome,[5],inactive
same,Potency,[6],inactive
same,max response,[8],-20.6%
same,max response,[9],-10.4%
same,outcome,[10],inactive
same,max response,[18],0.197%
same,Potency,[11],inactive
same,Potency,[12],inactive
same,Potency,[19],inactive
same,Potency,[13],inactive
same,Potency,[14],inactive
same,Potency,[15],inactive
same,Potency,[20],inactive
same,Potency,[16],inactive
C[C@]12CC[C@H](O)C[C@H]1CC[C@@H]1[C@@H]2[C@H](O)C[C@]2(C)[C@@H](c3ccc(=O)oc3)CC[C@]12O,Potency,[1],51.7 nM (active)
same,Potency,[2],inactive
same,Potency,[4],16.3 nM (active)
same,Potency,[17],inactive
same,outcome,[5],inactive
same,Potency,[6],inactive
same,Potency,[7],inactive
same,Potency,[8],10.3 nM (active)
same,Potency,[9],36.6 nM (active)
same,Potency,[10],146 nM (active)
same,Potency,[12],501 nM (active)
same,Potency,[19],100 nM (active)
same,Potency,[14],355 nM (active)
same,Potency,[15],355 nM (active)
same,Potency,[20],100 nM (active)
COC1C=CC23c4cc5c(cc4COC2(O)CN(C)C3C1)OCO5 (stereo unspecified),Potency,[1],inactive
same,Potency,[2],inactive
same,Potency,[3],inactive
same,Potency,[4],inactive
same,Potency,[17],inactive
same,outcome,[5],inactive
same,Potency,[6],inactive
same,Potency,[7],inactive
same,max response,[8],-6.96%
same,max response,[9],-0.372%
same,outcome,[10],inactive
same,max response,[18],-0.709%
same,Potency,[11],inactive
same,Potency,[12],inactive
same,Potency,[19],inactive
same,Potency,[13],inactive
same,Potency,[14],inactive
same,Potency,[20],inactive
same,Potency,[16],inactive
CCc1nn(C)c(C(=O)NCc2ccc(Oc3ccc(C)cc3)cc2)c1Cl,Potency,[1],25900 nM (active)
same,Potency,[2],inactive
same,Potency,[3],inactive
same,Potency,[4],817 nM (active)
same,Potency,[17],inactive
same,outcome,[5],inactive
same,Potency,[6],inactive
same,Potency,[7],inactive
same,Potency,[8],6.5 nM (active)
same,Potency,[9],7.3 nM (active)
same,max response,[10],1.94%
same,Potency,[19],inactive
same,Potency,[14],631 nM (active)
same,Potency,[20],inactive
same,Potency,[16],inactive
